Measured values taken from PubChem BioAssay (NCI).
“And” between values parts separate entries of the source, which are not always exact repeats. Equal values may be shown once. This is part of a sample that, as a whole, favours compounds with a hit. Of some 79,000 tested, about 15% had one in any assay. The source made the active and inactive calls. No stated cut-off is given here; in the data, active means growth inhibition above about 70%; inactive means the rest.

How the values were obtained:
[1] = NCI Yeast Anticancer Drug Screen. Data for the sgs1 strain (AID 173);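 further: 0% = growth of vehicle-only control cultures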; conditions: S. cerevisiae sgs1 mutant, active compounds read high
How it was run: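 Treat defined-mutant yeast with compound; measure growth; calculate inhibition relative to vehicle-treated cells.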

[2] = NCI Yeast Anticancer Drug Screen. Data for the mlh1 rad18 strain (AID 175); conditions: S. cerevisiae mlh1 rad18 strain growth inhibition, active compounds read high
How it was run: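 Test agents were incubated with a yeast strain of defined genotype (DNA damage repair defect). Inhibition of growth was derived by comparison with vehicle-exposed cultures.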

[3] = NCI Yeast Anticancer Drug Screen. Data for the rad18 strain (AID 177); conditions: S. cerevisiae rad18 mutant growth inhibition, active compounds read high
How it was run: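 A genetically defined yeast mutant impaired in DNA damage repair was treated with test compounds, then its growth was measured against cultures receiving vehicle alone.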

[4] = NCI Yeast Anticancer Drug Screen. Data for the rad50EPP+ strain (AID 151);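 further: 0% = growth of vehicle-treated control cultures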; conditions: S. cerevisiae rad50 mutant strain, active compounds read high
How it was run: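 Exposing the rad50EPP+ strain to each compound, growth was compared with vehicle-only cultures to give inhibition.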

[5] = NCI Yeast Anticancer Drug Screen. Data for the mgt1 strain (AID 153); conditions: S. cerevisiae mgt1 mutant growth inhibition, active compounds read high
How it was run: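 Genetically defined yeast (mgt1) treated with compound; inhibition of growth expressed against vehicle-treated controls.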

[6] = NCI Yeast Anticancer Drug Screen. Data for the mec2-1 strain (AID 157); conditions: S. cerevisiae mec2-1 strain, active compounds read high
How it was run: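 Readout is yeast growth inhibition, normalised to vehicle-treated controls, in the mec2-1 strain exposed to compound.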

[7] = NCI Yeast Anticancer Drug Screen. Data for the rad14 strain (AID 159);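 further: 0% = growth of vehicle-treated control cultures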; conditions: S. cerevisiae rad14 strain growth inhibition, active compounds read high
How it was run: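 Screen for anticancer potential: a yeast strain altered in DNA damage repair is grown with compound, and reduced growth is quantified against vehicle controls.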

[8] = NCI Yeast Anticancer Drug Screen. Data for the sgs1 mgt1 strain (AID 161);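 further: 0% = growth of cultures given vehicle only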; conditions: S. cerevisiae sgs1 mgt1 strain, active compounds read high
How it was run: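 This yeast growth screen uses a strain with defined DNA-repair lesions; compound-treated growth is compared with vehicle-treated growth.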

[9] = NCI Yeast Anticancer Drug Screen. Data for the CLN2oe strain (AID 163);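 further: 0% = growth of vehicle-only control cultures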; conditions: S. cerevisiae CLN2oe strain, active compounds read high
How it was run: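 Values reflect how much compound exposure reduced yeast growth, referenced to vehicle-exposed cells. Assay organism is a strain with a defined genetic change affecting cell-cycle control.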

[10] = NCI Yeast Anticancer Drug Screen. Data for the bub3 strain (AID 167); conditions: S. cerevisiae bub3 mutant strain, active compounds read high
How it was run: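 Screening used yeast with an engineered genetic alteration affecting cell cycle control. Compound-exposed cultures were compared with vehicle cultures, and reduced growth was taken as inhibition.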

[11] = NCI Yeast Anticancer Drug Screen. Data for the wt2 strain (AID 169);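 further: 0% = growth of vehicle-treated yeast cultures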; conditions: S. cerevisiae wt2 strain growth inhibition, active compounds read high
How it was run: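 Values express reduction in yeast growth under compound treatment, referenced to vehicle-treated cells.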

[12] = NCI Yeast Anticancer Drug Screen. Data for the rad50 strain (AID 155);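 further: 0% = growth of vehicle-only cultures of the same strain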; conditions: S. cerevisiae rad50 strain growth inhibition, active compounds read high
How it was run: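 Relative growth inhibition (compound vs vehicle) was measured in yeast with a defined repair-gene alteration.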

[13] = NCI Yeast Anticancer Drug Screen. Data for the cln2 rad14 strain (AID 165);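 further: 0% = growth equal to vehicle treated cultures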; conditions: S. cerevisiae cln2 rad14 strain, active compounds read high
How it was run: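 Relative to vehicle controls, growth inhibition of compound-treated cln2 rad14 yeast was recorded.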

[14] = NCI Yeast Anticancer Drug Screen. Data for the wt1 strain (AID 149);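 further: 0% = growth of vehicle-treated wt1 cultures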; conditions: S. cerevisiae wt1 strain (SPY 50644) growth inhibition, active compounds read high
How it was run: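 Using yeast strain wt1, compound-induced growth inhibition was determined against vehicle-treated cultures.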

[15] = NCI Yeast Anticancer Drug Screen. Data for the mlh1 strain (AID 171);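 further: 0% = growth of vehicle-treated control cultures of the same strain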; conditions: S. cerevisiae mlh1 strain growth inhibition, active compounds read high
How it was run: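 Steps: expose the defined-mutant yeast strain to compound; expose a parallel culture to vehicle; measure growth; express compound effect as inhibition relative to the vehicle culture.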

[16] = at 5.0 µM (retest, dose inferred, filed as 0.5)
[17] = at 50.0 µM (retest, dose inferred, filed as 5.0)

Measured: growth inhibition

O=C1C(Br)=CC(Br)(Br)C=C1Br
inactive: [1]; at 1.2 µM 2% | [1]; at 3.7 µM 5% | [1]; at 11.0 µM 59% | [3]; at 1.2 µM -4% | [3]; at 3.7 µM -13% | [3]; at 11.0 µM 26%
active: [1]; at 33.0 µM 96% | [1]; at 100.0 µM 98% | [2]; [16] 100% | [2]; [17] 100% | [2]; at 50.0 µM 90.6% | [3]; at 33.0 µM 95% | [3]; at 100.0 µM 98%

CCOC(=O)/C(O)=C(/C=N/C(=S)Nc1c(CC)cccc1CC)C(=O)OCC
inactive: [4]; at 1.2 µM -3% | [4]; at 3.7 µM -1% | [4]; at 11.0 µM -5% | [4]; at 33.0 µM -3% | [4]; at 100.0 µM -7% | [5]; at 1.2 µM -7% | [5]; at 3.7 µM -6% | [5]; at 11.0 µM 0% | [5]; at 33.0 µM 20% | [5]; at 100.0 µM 35% | [6]; at 1.2 µM -10% | [6]; at 3.7 µM -5% | [6]; [16] 3% | [6]; at 11.0 µM 10% | [6]; at 33.0 µM 27% | [6]; [17] 34% | [6]; at 50.0 µM 24.6% | [6]; at 100.0 µM 36% | [7]; at 1.2 µM -7% | [7]; at 3.7 µM -7% | [7]; at 11.0 µM -2% | [7]; at 33.0 µM 20% | [7]; at 100.0 µM 38% | [8]; [16] -4% | [8]; [17] 10% | [8]; at 50.0 µM 51.3% | [9]; at 1.2 µM -16% | [9]; at 3.7 µM -23% | [9]; at 11.0 µM -19% | [9]; at 33.0 µM -1% | [9]; at 100.0 µM 29% | [10]; at 1.2 µM -9% | [10]; at 3.7 µM -10% | [10]; [16] -20% | [10]; at 11.0 µM -5% | [10]; at 33.0 µM 12% | [10]; [17] 49% | [10]; at 50.0 µM 67% | [10]; at 100.0 µM 31% | [11]; at 1.2 µM -7% | [11]; at 3.7 µM -6% | [11]; at 11.0 µM -1% | [11]; at 33.0 µM 23% | [11]; at 100.0 µM 40% | [1]; at 1.2 µM -8% | [1]; at 3.7 µM 3% | [1]; at 11.0 µM 17% | [1]; at 33.0 µM 42% | [1]; at 100.0 µM 53% | [2]; [16] -8% | [2]; [17] 36% | [2]; at 50.0 µM 59.9%

CC(C)c1ccc(O)c(=O)cc1
active: [12]; at 50.0 µM 91.8% and 92.7% and 92.8% | [6]; at 50.0 µM 93.8% and 94.7% and 94.6% | [8]; at 50.0 µM 93.5% and 94% and 93% | [13]; at 50.0 µM 91.3% and 90.5% and 91.5% | [10]; at 50.0 µM 92.7% and 93.3% and 92.8% | [2]; at 50.0 µM 91.2% and 92.4% and 92.1%
inactive: [12]; [16] 6% and 0% | [12]; [17] 42% and 28% and -1% | [6]; [16] 2% and -1% | [6]; [17] 50% and 57% and 7% | [8]; [16] 4% and 6% | [8]; [17] 42% and 31% and 1% | [13]; [16] 6% and 5% and -1% | [13]; [17] 21% and 15% and 2% | [10]; [16] 0% and -1% and -5% | [10]; [17] 48% and 56% and -2% | [2]; [16] 5% and 6% and 2% | [2]; [17] 45% and 43% and -2%

O=C1C=CC(=Nc2ccc3c(c2)Cc2cc(Cl)ccc2-3)O1
inactive: [14]; at 1.2 µM -3% | [14]; at 3.7 µM 10% | [14]; at 11.0 µM 56% | [5]; at 1.2 µM 2% | [5]; at 3.7 µM 20% | [5]; at 11.0 µM 68% | [12]; at 1.2 µM -1% | [12]; at 3.7 µM 24% | [12]; [16] 25% | [6]; at 1.2 µM 6% | [6]; at 3.7 µM 19% | [6]; [16] 34% | [6]; at 11.0 µM 68% | [9]; at 1.2 µM -1% | [9]; at 3.7 µM 3% | [9]; at 11.0 µM 23% | [13]; [16] 7% | [11]; at 1.2 µM 5% | [11]; at 3.7 µM 28% | [15]; at 1.2 µM 9% | [15]; at 3.7 µM 21% | [1]; at 1.2 µM 11% | [1]; at 3.7 µM 48% | [2]; [16] 32% | [3]; at 1.2 µM 10% | [3]; at 3.7 µM 36%
active: [14]; at 33.0 µM 99% | [14]; at 100.0 µM 98% | [5]; at 33.0 µM 99% | [5]; at 100.0 µM 99% | [12]; at 11.0 µM 78% | [12]; at 33.0 µM 99% | [12]; [17] 99% | [12]; at 50.0 µM 99.5% | [12]; at 100.0 µM 96% | [6]; at 33.0 µM 99% | [6]; [17] 100% | [6]; at 50.0 µM 99% | [6]; at 100.0 µM 98% | [9]; at 33.0 µM 98% | [9]; at 100.0 µM 97% | [13]; [17] 99% | [13]; at 50.0 µM 98.2% | [11]; at 11.0 µM 100% | [11]; at 33.0 µM 99% | [11]; at 100.0 µM 98% | [15]; at 11.0 µM 74% | [15]; at 33.0 µM 99% | [15]; at 100.0 µM 98% | [1]; at 11.0 µM 88% | [1]; at 33.0 µM 99% | [1]; at 100.0 µM 98% | [2]; [17] 99% | [2]; at 50.0 µM 84.2% | [3]; at 11.0 µM 95% | [3]; at 33.0 µM 99% | [3]; at 100.0 µM 97%
